Some test systems named below: NCI-H23 lung; NCI-H460 lung; 786-0 renal; DU-145 prostate; MDA-MB-231 breast; SF-268 CNS; SF-539 CNS; M14 melanoma; SNB-75 CNS; PC-3 prostate; UACC-62 melanoma; SK-MEL-28 melanoma; ACHN renal; OVCAR-5 ovarian; OVCAR-3 ovarian; NCI/ADR-RES ovarian; SW-620 colon; MCF7 breast; HCT-116 colon; KM12 colon.
Assay in all cases: NCI-60 one-dose screen, 48 h (100 = growth as untreated, 0 = no growth, -100 = all killed)
Holding throughout (details): 10 µM unless noted

Compounds without any hit were thinned out: in the full panel of roughly 83,000, 20% have a hit.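 Method: cells in 96-well plates; compound added at one concentration; 48 h incubation; percent growth measured; values under 10 scored active.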 Values without a mark were called inactive. Calls of active or inactive are those of the source.

In the case of `C[C@]12C[C@H](O)[C@H]3[C@@H](CCC4=CC(=O)CC[C@@]43C)[C@@H]1CC[C@@H]2O`, the growth in the test with NCI-H23 lung is 103%; in the test with NCI-H460 lung, 108%; with 786-0 renal, 107%; with DU-145 prostate, 112%; with MDA-MB-231 breast it was 103%; with SF-268 CNS, 105%. Besides, the growth in the test with SF-539 CNS was 99%; in the test on M14 melanoma it was 98.4%; with SNB-75 CNS, 85.7%; in the test with PC-3 prostate, 95.3%; with UACC-62 melanoma, 98.5%; with SK-MEL-28 melanoma, 106%. In addition, the growth is 101% in the test with ACHN renal; 105% with OVCAR-5 ovarian; 112% in the test on OVCAR-3 ovarian; 104% in the test with NCI/ADR-RES ovarian; 107% in the test with SW-620 colon; 103% in the test with MCF7 breast. Also, the values for the growth in the test on HCT-116 colon and with KM12 colon were 101% and 105%, respectively.

Consider `Oc1c(Br)cc(Br)cc1Br.[Cu+2]`, for which the growth in the test on NCI-H23 lung was 104%; in the test on NCI-H460 lung, 103%; with 786-0 renal, 115%; in the test with DU-145 prostate it was 108%; with MDA-MB-231 breast it was 111%; in the test on SF-268 CNS it was 105%. Moreover, the growth in the test with SF-539 CNS is 107%; in the test with M14 melanoma, 103%; in the test with SNB-75 CNS it was 98.7%; in the test with PC-3 prostate, 103%; in the test with UACC-62 melanoma, 109%; with SK-MEL-28 melanoma, 101%. In addition, the growth with ACHN renal is 105%; with OVCAR-5 ovarian, 120%; with OVCAR-3 ovarian, 109%; in the test with NCI/ADR-RES ovarian it was 105%; with SW-620 colon, 99.2%; in the test with MCF7 breast, 101%. The growth was 98.4% in the test with HCT-116 colon and 98.1% in the test with KM12 colon.

As to `COc1cc(C2CC(=O)Nc3nc(N)[se]c32)c(OC)c2c1OCO2` (centres undefined), the growth in the test with NCI-H23 lung was 99.7%; with NCI-H460 lung, 23.9%; in the test on 786-0 renal, 105%; with DU-145 prostate, 103%; in the test on MDA-MB-231 breast it was 96.3%; in the test with SF-268 CNS, 107%. Moreover, the growth with SF-539 CNS is 91%; in the test with M14 melanoma it was 85.1%; in the test with SNB-75 CNS it was 101%; in the test on PC-3 prostate it was 51.6%; in the test with UACC-62 melanoma, 99.3%; in the test on SK-MEL-28 melanoma it was 104%. Also, the growth was 99.1% in the test on ACHN renal; 108% with OVCAR-5 ovarian; 114% in the test with OVCAR-3 ovarian; 109% in the test with NCI/ADR-RES ovarian; 110% with SW-620 colon; 94.1% in the test on MCF7 breast. Besides, the growth in the test on HCT-116 colon is 65.7%; in the test on KM12 colon, 70.3%.

Consider `O=C(CCc1ccco1)NC1CCN(CC2(c3ccc(Cl)cc3)CCC2)CC1`, for which the growth with NCI-H23 lung was -22.6% (active); with NCI-H460 lung, 3.79% (active); in the test with 786-0 renal, 20.4%; in the test with DU-145 prostate it was 24%; in the test with MDA-MB-231 breast it was -6.18% (active); in the test with SF-268 CNS, 22.1%. For the same compound, the growth with SF-539 CNS was 34.5%; in the test with M14 melanoma, 10.3%; in the test with SNB-75 CNS it was 16%; with PC-3 prostate, 1.34% (active); with UACC-62 melanoma it was 17%; in the test on SK-MEL-28 melanoma, 30.1%. The growth in the test with ACHN renal was 13.8%; in the test with OVCAR-5 ovarian it was 53.2%; in the test on OVCAR-3 ovarian, 13.9%; in the test on NCI/ADR-RES ovarian it was 6.97% (active); with SW-620 colon, 14.7%; in the test on MCF7 breast it was 2.88% (active). The figures for the growth with HCT-116 colon and in the test with KM12 colon were 7.86% (active) and 1.4% (active), respectively.

`CC(C)(C)[Si](C)(C)OC1[C@@H](O[Si](C)(C)C(C)(C)C)[C@@H](CNC(=O)NC(=O)CF)O[C@H]1n1cnc2c(NC(=O)Nc3ccccc3)ncnc21` (some centres undefined): the growth in the test on NCI-H23 lung was 64.7%; in the test on NCI-H460 lung, 4.01% (active); with 786-0 renal, 61.4%; in the test on DU-145 prostate it was 47.6%; in the test with MDA-MB-231 breast it was 85.9%; in the test with SF-268 CNS, 26.6%. The growth is 92.6% in the test with SF-539 CNS; 73.2% with M14 melanoma; 73.8% in the test on SNB-75 CNS; 14.5% in the test with PC-3 prostate; 76.6% in the test on UACC-62 melanoma; 93.2% with SK-MEL-28 melanoma. For the same compound, the growth was 71.8% with ACHN renal; 91.5% with OVCAR-5 ovarian; 19.8% in the test with OVCAR-3 ovarian; 71% with NCI/ADR-RES ovarian; 33.8% in the test with SW-620 colon; 19% in the test with MCF7 breast. The growth in the test on HCT-116 colon is 21.3%; in the test on KM12 colon it was 28.5%.

Turning to `COC[CH2][Hg][C]#[C][Hg][CH2]COC`, the growth in the test with NCI-H23 lung is 71%; in the test on NCI-H460 lung, 94.4%; in the test on 786-0 renal, 41.7%; in the test with DU-145 prostate, 87.6%; in the test with SF-268 CNS, 93.7%; in the test on SF-539 CNS, 90.7%. Moreover, the growth is 73.2% in the test on M14 melanoma; 83% with SNB-75 CNS; 94.7% in the test with PC-3 prostate; 106% in the test with UACC-62 melanoma; 90.1% in the test with SK-MEL-28 melanoma; 98.7% in the test on ACHN renal. The growth in the test on OVCAR-5 ovarian was 116%; with OVCAR-3 ovarian it was 113%; in the test on NCI/ADR-RES ovarian, 102%; in the test on SW-620 colon, 108%; in the test on MCF7 breast it was 55.3%; with HCT-116 colon it was 99.2%. Further, the growth in the test on KM12 colon was 85.5%.

Take `Nc1ccc(N)c2c1Oc1ccccc1O2`: the growth with NCI-H23 lung is 85.7%; in the test with NCI-H460 lung it was 117%; in the test with 786-0 renal it was 93.2%; in the test on DU-145 prostate it was 94.3%; in the test on MDA-MB-231 breast it was 78.5%; in the test on SF-268 CNS it was 105%. Also, the growth in the test on SF-539 CNS was 89.1%; with M14 melanoma, 101%; in the test on SNB-75 CNS, 108%; with PC-3 prostate, 88%; in the test on UACC-62 melanoma it was 98.6%; with SK-MEL-28 melanoma it was 108%. Further, the growth was 94.7% in the test on ACHN renal; 89% with OVCAR-5 ovarian; 99% in the test with OVCAR-3 ovarian; 94.9% in the test on NCI/ADR-RES ovarian; 102% with SW-620 colon; 98% in the test on MCF7 breast. The growth was 95.7% with HCT-116 colon and 97.3% in the test on KM12 colon.

Source of the values: PubChem BioAssay (NCI).
